According to ChEMBL document CHEMBL4513216, “Probing the Open Global Health Chemical Diversity Library for Multistage-Active Starting Points for Next-Generation Antimalarials” (ACS Infect Dis, 2020):
The whole screen tested about 69,000 compounds, of which about 8,600 (12%) showed an effect of 50% or more. The sample as a whole holds a higher share of strong results than the screen did.

tested on: Plasmodium berghei; assay: Screen against P. berghei liver stage (PbLuc), transformed with Luciferase, at 10uM; format: functional, HepG2; conditions: tested at 10 uM

Structure (SMILES) | INHIBITION [%]
COc1coc(CN2CCCC(CCc3ccccc3F)C2)cc1=O (stereo unspecified) | 60.4
CCS(=O)(=O)N1CCc2c(COC)cncc2C1 | 23.1
CN(C)c1ccc(C(=O)Nc2ccn(CCc3ccncc3)n2)cc1 | 5.91
CC(NC(=O)CCc1cccs1)c1nnc2n1CCCCC2 (stereo unspecified) | -29.1
CS(=O)(=O)c1cn[nH]c1C1CCCN(C(=O)CN2CCOCC2)C1 (stereo unspecified) | 20.8
CCOc1ccc(C(=O)NCc2ccnc(N3CCN(C)CC3)c2)cn1 | 14
CCOC(=O)c1s/c(=N\C(=O)COc2cnc(C)cc2O)[nH]c1C | 3.52
COc1nn(C)c2c1CCCN(C(=O)c1ccsc1)C2 | -15.7
CNC(=O)CN1C(=O)CCC12CCCN(Cc1cccc(F)c1)C2 (stereo unspecified) | 32.1
CC(C)(O)CN1CC(C)(C)CN(C(=O)CCc2ccccc2)CC1=O | 44.9
Cc1cnn(CC2CCCN2C(=O)c2ccc(Cl)cc2F)c1 (stereo unspecified) | 3.73
CNC(=O)N1C[C@@H]2C[C@H](C(=O)Nc3cccnc3)[C@H](C1)O2 | 54.4
CC(=O)Nc1cccc(OCCNC(=O)N(C)Cc2ccncc2)c1 | 57.7
Cc1cnn(CCNCc2ccc(S(C)(=O)=O)cc2)c1 | -13.1
Cc1nc(N2CCCC2)nc2c1CN(C(=O)N(C)C)CC2 | 37.1
Cc1ccnc(NC(=O)C2CCN(CCCc3cn[nH]c3)CC2)c1 | 54.5
CCN(CC)C(=O)c1nnsc1-c1ccc(Cl)cc1 | 33.9
COc1cccc2[nH]c(C(=O)N3CCNCC3C(N)=O)cc12 (stereo unspecified) | 12.285
CN1[C@H](CN2CCCC2)C[C@@H]2CN(C(=O)c3ccsc3)CC[C@@H]21 | 28.4
COCC(C)(NC(=O)c1cc(Cl)c(-n2cccc2)cc1OC)C(N)=O (stereo unspecified) | -35
CCc1ccc(CN2CC[C@@H]3CN(S(C)(=O)=O)CCO[C@@H]3C2)o1 | 42.6
CNC(=O)C(C)S(=O)(=O)Cc1csc(-c2cccs2)n1 (stereo unspecified) | 30.1

Structure (SMILES) | INHIBITION [%]
O=S(=O)(NCC1OCCc2cn(Cc3ccccn3)nc21)C1CC1 (stereo unspecified) | 10.7
Cn1cc2ncn(C3CCN(c4ccccc4F)CC3)c(=O)c2n1 | -6.03
COc1cc(NC(=O)c2ccc(CN3CC[C@H](O)C3)cc2)cc(OC)c1 | 67.6
COCc1ncc(CN2C[C@@H](C(=O)O)[C@H](C(C)C)C2)cn1 | 24.2
CC1CCN(C(=O)[C@H]2C[C@@H]3CCN(CC4CCOCC4)C[C@H]3O2)CC1 | -7.24
COCCCNC(=O)Nc1ccc(F)c(C(N)=O)c1 | -23.9
CC(=O)N1CCCC1c1cncc(Oc2ccc(F)cc2)n1 (stereo unspecified) | 11.1
COCCN1CCOCC12CCN(C(=O)Cc1cccs1)CC2 | 24.9
COc1cccc(-c2n[nH]cc2CNC2CCC(O)CC2)c1 (stereo unspecified) | 19.4
O=C(Cn1ccc(=O)cc1)N1C[C@@H]2CC[C@H]1CN(c1ncccn1)C2 | 15.3
CCS(=O)(=O)NCc1cc(Br)c(OC)c(OC)c1 | 51.3
COc1ccc(CNC(C)c2cnc3cc(C)nn3c2C)cc1 (stereo unspecified) | 28.4
O=C(NCCCn1ccnc1)N1CCN(c2cccs2)CC1 | 12.2
COc1cccc(-c2cc(C3=NC(=CN4CCN(C)CC4)NO3)[nH]n2)c1 | 33.1
CC(C)NC(=O)C1CN(C(=O)Cc2cccc(F)c2)CC12CCOCC2 (stereo unspecified) | 10
CCOc1ncccc1NC(=O)NC1CCN(C(=O)C2CC2)CC1 | 41.2
COc1ccc(-c2ccc(C(=O)N3CCOCC3CC(=O)O)o2)cc1 (stereo unspecified) | 1.71
CCC[C@H]1CN(S(=O)(=O)c2ccccc2)C[C@@H]1N | -2.34
Cc1nnc2n1CCN(Cc1csc(CC(=O)N(C)C)n1)C2 | 16.7
CCCN1CC2(CCN(c3ccc(C(C)=O)cn3)CC2)CC1C(=O)O (stereo unspecified) | -12.5
Cc1ccc2c(n1)N(CCn1cccn1)CCN(C1CCOCC1)C2 | -77.4
c1cncc(CN2CCCn3nnc(COCC4CC4)c3C2)c1 | 64.7

Structure (SMILES) | INHIBITION [%]
NC(=O)C1CCN(C(=O)NCc2ccccc2-n2cccn2)CC1 | 44.1
CCN(CC)Cc1nc(Cc2cccc(C(F)(F)F)c2)no1 | 26.7
N#Cc1cccc(Oc2ccc(CN3CCCC3)cc2Cl)n1 | 55
O=C(c1cc(=O)[nH]c(=O)[nH]1)N1CCCC(CO)(CC2CC2)C1 (stereo unspecified) | 47.6
O=C(NCCC(O)c1ccoc1)Nc1cccs1 (stereo unspecified) | 13.8
Cc1ccc(CNS(=O)(=O)CCCC#N)cc1F | 58.1
CN1CCCN(C(=O)c2nc3c(o2)CN(C(=O)c2cccnc2)C3)CC1 | 1.9
Cc1ccccc1S(=O)(=O)NC(=O)C1(c2ccccc2)CCC1 | 35.2
CC(C)c1nc2c(n1C)CCN(Cc1cccc(C(N)=O)c1)C2 | 34
CCNc1ncc(C)c(-c2cnn(C)c2)n1 | 27.6
CN(C)C(=O)c1cccn1-c1ccc2c(c1)OCCO2 | 9.16
O=S(=O)(NC[C@H]1OC[C@@H](NCc2cccs2)[C@@H]1O)c1ccccc1 | 51
c1coc(CN2C[C@@H]3CN(Cc4ccoc4)CCO[C@@H]3C2)c1 | 24.6
CC(C)c1n[nH]c(C(=O)Nc2cc[nH]n2)c1Br | 55.9
CC(=O)NCC(=O)N1CCc2nc(-c3ccccc3)nc(C)c2CC1 | 37.9
CC(C)(C)C(=O)N1C[C@@H](F)[C@@H](OCc2nc3ccccc3o2)C1 | 70.7
CC(C)N(Cc1cccnc1)C(=O)CNc1ccc(C#N)cc1 | -21
CCOc1ccc(C(=O)CCC(=O)N(C)Cc2noc(C)n2)cc1C | 11.9
Cc1ncsc1CN1C[C@H]2OCC[C@H]2[C@H](C(=O)NCC2CC2)C1 | 34.4
O=C(c1cncs1)N1CCc2[nH]nc(Nc3ccccc3)c2C1 | 20.49
OC(COc1ccccc1)CN1CCN(c2nccs2)CC1 (stereo unspecified) | 27.7
O=C(CCc1cc(F)ccc1F)NS(=O)(=O)c1ccc2c(c1)OCCO2 | 42

Structure (SMILES) | INHIBITION [%]
Cc1cn([C@@H]2CC3(CCNCC3)OC[C@@]2(C)O)c(=O)[nH]c1=O | 37.1
O=C(c1cccc(OCc2cscn2)c1)N1CCOCC1 | 45.75
CCN1CCC(CNCc2c[nH]nc2C(C)(C)C)C1 (stereo unspecified) | 11.4
CS(=O)(=O)CCOc1nc(-c2ccccc2Cl)no1 | -3.94
CN(C)Cc1ccnc(C2CN(CCCc3ccccc3)CCO2)n1 (stereo unspecified) | 42.6
CC(C)CCC(C)NC(=O)c1ccc(OCC(N)=O)cc1 (stereo unspecified) | -36.5
CC(C)c1nc(C2CCCN2CCOCC2CC2)no1 (stereo unspecified) | 12.3
COc1ccc(S(=O)(=O)N2CCN(C)c3ncccc3C2)cc1 | 42.1
CCOC(=O)C(C)Nc1ccc(CCN2CCOCC2)cc1 (stereo unspecified) | -30.1
NC(=O)CNC(=O)c1cc(Cn2cnc3ccccc32)[nH]n1 | -72.5
CN(CC(=O)N1CCOCC(CO)C1)Cc1ccccn1 (stereo unspecified) | 19.5
O=C1Nc2ccccc2NC12CCN(Cc1nnc(C3CC3)o1)CC2 | 56.1
Cc1nc(C2CCN(C)CC2)cc(N2CCOc3ccc(Cl)cc3C2)n1 | 94.3
COCCSCC(=O)NCc1ccnc(N(C)C)c1 | 46.4
c1ccc(C(NCc2nnc(-c3ccco3)o2)C2CCC2)cc1 (stereo unspecified) | 50.8
CCc1cc(NCc2ccccc2CN2CCCC2)n2ncnc2n1 | 11.1
CCCn1ncc2c(C(=O)NC(C)Cn3cccn3)cc(C3CC3)nc21 (stereo unspecified) | -24.1
CCc1ncc2c(n1)CN(C(=O)c1c(C)[nH]c3c1C(=O)CCC3)C2 | 61
CCc1cnccc1C(=O)Nc1ccc(C(N)=O)nc1 | 25.1
CN1CCc2nnc(C3CCCN3S(=O)(=O)c3ccc(F)cc3)n2CC1 (stereo unspecified) | -9.08
CSC(C)C(=O)NCCC(=O)N1CCN(c2ccccn2)CC1 (stereo unspecified) | 39.2
Cc1cccc(COc2ccc(C(C)N)cc2)c1 (stereo unspecified) | 83

Structure (SMILES) | INHIBITION [%]
O=C1CCCN1Cc1nnn2c1CN(c1cccnc1)CCC2 | 6.67
O=C(NCC1COC2(CCOCC2)O1)c1csc(-c2cccc(Cl)c2)n1 (stereo unspecified) | 15.5
Cc1cc(C(=O)NCCc2nc3c(s2)CCCC3)n(C)n1 | 68
COCCN1C[C@H]2CN(Cc3cccc(OC)c3)CCN2C1=O | 24.8
CC(C)CC(=O)NCCn1nc(C2CCNC2)c2cccnc21 (stereo unspecified) | 44.8
CC(C)C1CN(C(=O)c2cc(=O)[nH]c(=O)[nH]2)CCC(=O)N1CC1CC1 (stereo unspecified) | 9.35
CC(C)c1nnc(CN2CCCC(c3cc(C(N)=O)[nH]n3)C2)o1 (stereo unspecified) | 33.7
CCn1cnnc1C1CCN(C(=O)c2ccnc(N(C)C)c2)CC1 | 31.6
O=C1NCC(C(=O)Nc2ncc(Cc3cccc(F)c3)s2)N1 (stereo unspecified) | 12.7
O=C(C1CC1)N1CCN(Cc2ccncc2)c2ncccc2C1 | 5.56
O=C(O)CNc1cc(-c2cc(C3CC3)ncn2)c2cc[nH]c2n1 | 19.5
COCc1cc(N2CCOC(c3ccc(F)cc3)C2)ncn1 (stereo unspecified) | 38.3
CC(=O)Nc1ccc(C(=O)N(C)Cc2cccc(F)c2)s1 | 39.7
O=C(CCC1CCCC1)NCc1nnc2ccccn12 | 76.4
COCc1nc(CN2CC(Cc3ccccc3)CC2=O)no1 (stereo unspecified) | -37.2
Cc1cnn(CC(C)NCc2cc(=O)n3ccccc3n2)c1 (stereo unspecified) | 89.6
CC(C)c1nc(C2CCCN2Cc2ccccc2C#N)no1 (stereo unspecified) | 22.5
O=C(c1ccc(Cl)s1)N1CCC2(COc3ncccc3S(=O)(=O)N2)C1 (stereo unspecified) | 2.69
